Assay results taken from PubChem BioAssay (NCI).
This is part of a sample that, as a whole, favours compounds with a hit. Of some 83,000 tested, about 20% had one in any assay.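 The test compound was applied at a single concentration to cells in 96-well plates for 48 hours, and percent growth was recorded.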 Unmarked numbers belong to inactive results. Active and inactive are the calls of the source. The calls were made as follows: active = growth percent below 10; inactive = the rest.

Key:
Experiment in all cases: NCI-60 one-dose screen, 48 h (100 = growth as untreated, 0 = no growth, -100 = all killed)
SK-MEL-2 melanoma = details: 10 µM unless noted
EKVX NSCLC = details: 10 µM
SN12C renal = details: 10 µM unless noted
UO-31 renal = details: 10 µM unless noted
TK-10 renal = details: 10 µM unless noted
ACHN renal = details: 10 µM unless noted
CAKI-1 renal = details: 10 µM unless noted
A498 renal = details: 10 µM unless noted
CCRF-CEM leukemia = details: 10 µM
MOLT-4 leukemia = details: 10 µM unless noted

SMILES	growth (SK-MEL-2 melanoma)	growth (EKVX NSCLC)	growth (SN12C renal)	growth (UO-31 renal)	growth (TK-10 renal)	growth (ACHN renal)	growth (CAKI-1 renal)	growth (A498 renal)	growth (CCRF-CEM leukemia)	growth (MOLT-4 leukemia)
COC(c1ccccc1)C(Br)C(=O)c1ccccc1 (stereo not given)	95.7%	103%	94.3%	75.8%	91.5%	94.6%	85%	98.6%	69.9%	98%
Nc1nc2c(c3cnccc13)C(c1ccc(Cl)c(Cl)c1)Cc1cnccc1-2 (stereo not given)	-36.3% (active)	5.75% (active)	2.42% (active)	-39.9% (active)	-40% (active)	-67.1% (active)	4.1% (active)	-45.6% (active)	3.33% (active)	2.48% (active)
COc1cc(N)c2nccc(C)c2c1OC	103%	92.7%	98.8%	164%	116%	110%	98.4%	93.5%	101%	80.6%
O=C(O)CC1Cc2ccccc2C1C(=O)O (stereo not given)	101%	105%	95.2%	79.6%	96.5%	109%	104%	90.3%	85.7%	82.3%
CCOC(=O)c1cc(C(=O)c2ccc(Br)cc2)n2cc(C)cc(C)c12	91.3%	99.5%	101%	86.8%	114%	104%	82.1%	78.4%	83.9%	98.9%
CC(C)(C)C(=O)CCCCCCCC/C=C/CCCC(O)c1ccco1 (stereo not given)	105%	102%	110%	98.3%	105%	120%	110%	109%	-44.3% (active)	76.1%
O=C(Nc1ccccc1)Nc1ccc(Nc2ncnc3sc4c(c23)CCCC4)cc1	114%	102%	99.3%	71.6%	124%	101%	100%	83.4%	92.4%	89.5%
O=C1NCCN1/N=C/c1c(Cl)nc2n1CCS2	70.2%	111%	140%	58.6%	116%	108%	98.7%	156%	-62.2% (active)	96.6%
COc1ccc2c(c1)/C(=C/c1c(-c3cc(OC)c(OC)c(OC)c3)nc3sccn13)C(=O)N2	98.6%	94.3%	105%	77.8%	102%	100%	67.3%	65.3%	-43.3% (active)	-61.2% (active)
C#CCCCCCCC[C@@H]1OC(=O)[C@H]([C@@H](C)CC)NC(=O)[C@@H]([C@@H](C)CC)NC(=O)CC(=O)[C@@H]1C	107%	93.4%	94.9%	60.9%	141%	86.8%	69.8%	86.6%	93%	87.2%
CCOC(=O)c1c2c(cn1Cc1ccccc1)-c1oncc1CC2	115%	91.3%	76.1%	48.7%	77.4%	94.1%	82.8%	50.5%	96%	100%
Nc1nc2c(c3ncncc13)C(c1cccc(C(F)(F)F)c1)Cc1ncncc1-2 (stereo not given)	48.2%	48%	55.2%	51%	50.6%	45%	34.5%	-6.07% (active)	13.5%	29.2%
CCc1ccc(C(=Nc2ccc(N(C)C(=O)CN3CCN(C)CC3)cc2)c2c(O)[nH]c3ccc(C(=O)OC)cc23)cc1	-55.4% (active)	-17.4% (active)	-57.4% (active)	-94.9% (active)	-64.7% (active)	-69.1% (active)	-82.9% (active)	-82.2% (active)	-15.5% (active)	-37.6% (active)
N=C(N)c1ccc(-c2ccc(-c3ccc(Cl)cc3)s2)s1	-29.6% (active)	-70.7% (active)	-50% (active)	-87.5% (active)	-55.3% (active)	-97% (active)	-11.6% (active)	50.9%	-70.8% (active)	-59.6% (active)
C/C=C(/C)C(=O)OC1C=C(CO)C(=O)C(OC(=O)C(C)(O)C(C)Cl)C1C(C)C (stereo not given)	-23.5% (active)	-15% (active)	-35.4% (active)	-96.5% (active)	-17.4% (active)	-96.7% (active)	-44.5% (active)	-74.6% (active)	1.18% (active)	0.566% (active)
O=C(Nn1cnc2ccccc21)N1CCCC1	116%	94%	106%	88.1%	113%	99.1%	98.8%	115%	127%	87.1%
CN1CCN(Cc2ccc(NC(=O)c3cncc(C#Cc4c(N)ncc5ccc(F)cc45)c3)cc2C(F)(F)F)CC1	-33% (active)	50.7%	36.4%	-78.9% (active)	11.5%	-93.6% (active)	25.2%	15%	0.436% (active)	9.77% (active)
C=C(C)[C@@H]1CC[C@]2(COC(=O)c3ccccc3C(=O)O)CC[C@]3(C)[C@H](CC[C@@H]4[C@@]5(C)CCCNC(C)(C)[C@@H]5CC[C@]43C)[C@@H]12	94.4%	78.6%	59.3%	72.7%	65.6%	65%	91.7%	113%	28.8%	-7.13% (active)
C/C(=N\Nc1ccc(Cl)cn1)c1ccccn1	28.3%	8.35% (active)	15.3%	-2.91% (active)	33.6%	2.81% (active)	5.04% (active)	-25.2% (active)	2.72% (active)	2.11% (active)
